Drawing on PubChem BioAssay (NCI), this text covers growth for 19 molecules.

Where “and” joins values, the source holds several entries; their conditions need not be identical. Equal entries are not always repeated. Compounds without any hit were thinned out: in the full panel of roughly 83,000, 20% have a hit.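 Testing used 96-well plates and a 48-hour single-concentration exposure. Example: -40 means 40% of the starting cells died.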 Calls of active or inactive are those of the source. The calls were made as follows: active = growth percent below 10; inactive = the rest.

Holding throughout (assay): NCI-60 one-dose screen, 48 h (100 = growth as untreated, 0 = no growth, -100 = all killed)
The test system of one assay is T-47D breast. The note with it: 10 µM unless noted.
In another assay the test system is BT-549 breast. The note with it: 10 µM unless noted.
The next assay concerns MDA-MB-435 melanoma. The note with it: 10 µM unless noted.
The subject of a further assay is SW-620 colon. The note with it: 10 µM unless noted.
In another assay the test system is MCF7 breast.
For a further assay, the system named is HCT-116 colon. The note with it: 10 µM unless noted.
For the next assay, the system named is KM12 colon. The note with it: 10 µM unless noted.
A further assay deals with HCC-2998 colon. The note with it: 10 µM unless noted.

On to `COc1cc(Nc2nc3ccccc3cc2C(=O)Nc2ccc(F)c(F)c2)cc(OC)c1OC`, for which the growth in the assay on T-47D breast is 9.25% (active); in the assay with BT-549 breast, 55.5% (inactive); in the assay on MDA-MB-435 melanoma it was 19.7% (inactive); in the assay with SW-620 colon, 23% (inactive); in the assay with MCF7 breast (10 µM unless noted) it was 12.8% (inactive); in the assay with HCT-116 colon, 6.91% (active). For the same molecule, the growth in the assay with KM12 colon is 20% (inactive).

Consider `O=C1C(N2CCOCC2)=C(I)C(=O)c2ncccc21`, for which the growth in the assay with T-47D breast was 53.7% (inactive); in the assay with BT-549 breast it was 87.1% (inactive); in the assay with MDA-MB-435 melanoma it was -69.4% (active); in the assay with SW-620 colon, 69.2% (inactive); in the assay with MCF7 breast (10 µM unless noted) it was 41.3% (inactive); with HCT-116 colon, 49.4% (inactive). Also, in the assay with KM12 colon, the growth was 91.8% (inactive).

As to `O=S(=O)(Nc1ccc(F)cc1)c1ccc(-c2cnc(C3CC3)o2)cc1`, the growth in the assay on T-47D breast was 32.6% (inactive); in the assay with BT-549 breast, 52.8% (inactive); in the assay with MDA-MB-435 melanoma, -10.3% (active); in the assay on SW-620 colon, 20.6% (inactive); in the assay on MCF7 breast (10 µM unless noted), 16.3% (inactive); in the assay with HCT-116 colon, 18.8% (inactive). The growth in the assay with KM12 colon was 21.2% (inactive).

With `COc1ccc(C(CC(=O)c2ccc3c(c2)OCO3)C(=O)O)cc1OC` (stereo unspecified), the growth with T-47D breast was 104% (inactive) and 91.9% (inactive); with BT-549 breast, 115% (inactive) and 106% (inactive); in the assay with MDA-MB-435 melanoma, 108% (inactive) and 102% (inactive); in the assay on SW-620 colon it was 100% (inactive) and 108% (inactive); with MCF7 breast (10 µM unless noted), 100% (inactive) and 96.6% (inactive); in the assay on HCT-116 colon, 119% (inactive) and 97.1% (inactive). In addition, the growth in the assay on KM12 colon was 110% (inactive) and 95.7% (inactive).

Consider `CCN(CC)CCOc1ccc(/C(=C(\Cl)c2ccccc2)c2ccccc2)cc1`, for which the growth with T-47D breast is 23.4% (inactive) and 48.9% (inactive); with BT-549 breast, 43.4% (inactive) and 92.6% (inactive); in the assay on MDA-MB-435 melanoma, 7.34% (active); in the assay on SW-620 colon it was -55% (active); with MCF7 breast (10 µM unless noted), 16.2% (inactive) and 27.4% (inactive); in the assay with HCT-116 colon, 11.4% (inactive) and 57.8% (inactive). For the same molecule, the growth in the assay with KM12 colon was 21.8% (inactive) and 75.9% (inactive).

As for `CCOC(=O)c1cnn(CC(O)CC)c1NC(=O)NCc1ccccc1C(F)(F)F` (stereo unspecified), the growth was 86.7% (inactive) in the assay on T-47D breast; 84.4% (inactive) in the assay on BT-549 breast; 105% (inactive) with MDA-MB-435 melanoma; 108% (inactive) with SW-620 colon; 93.7% (inactive) in the assay with MCF7 breast (10 µM unless noted); 78.5% (inactive) in the assay on HCT-116 colon. In addition, the growth in the assay on KM12 colon is 103% (inactive).

Regarding `Cn1cc(-c2nonc2-c2cn(C)c3ccc(Br)cc23)c2ccccc21`, the growth is 23.6% (inactive) with T-47D breast; 34% (inactive) with BT-549 breast; -20.3% (active) with MDA-MB-435 melanoma; 14.7% (inactive) in the assay with SW-620 colon; 15.4% (inactive) with MCF7 breast (10 µM unless noted); 17.1% (inactive) in the assay with HCT-116 colon. In the assay with KM12 colon, the growth was 23.3% (inactive).

Turning to `c1ccc(-c2cc(-c3cc(-c4ccccc4)on3)no2)cc1`, the growth is 85.2% (inactive) with T-47D breast; 99.4% (inactive) with BT-549 breast; 102% (inactive) in the assay with MDA-MB-435 melanoma; 51.5% (inactive) in the assay on SW-620 colon; 49.1% (inactive) in the assay on MCF7 breast (10 µM unless noted); 41.8% (inactive) with HCT-116 colon. Besides, the growth with KM12 colon is 92.8% (inactive).

Regarding `CCCCCCCCCCCCC[C@H](O)C[C@H](O)[C@H](C)N`, the growth in the assay on T-47D breast was 122% [1.25 µM] (inactive); in the assay on BT-549 breast, 107% [1.25 µM] (inactive); with MDA-MB-435 melanoma, 116% [1.25 µM] (inactive); in the assay on SW-620 colon it was 99.9% [1.25 µM] (inactive); in the assay on MCF7 breast (10 µM unless noted) it was 104% [1.25 µM] (inactive); with HCT-116 colon, 83.1% [1.25 µM] (inactive). In addition, in the assay on KM12 colon, the growth is 116% [1.25 µM] (inactive).

For the molecule `CC(C)(C)CC(N)=O`, the growth is 75.3% (inactive) in the assay on BT-549 breast; 109% (inactive) in the assay with MDA-MB-435 melanoma; 102% (inactive) in the assay with SW-620 colon; 85.9% (inactive) in the assay on MCF7 breast (10 µM); 85.2% (inactive) and 8.62% (active) in the assay on MCF7 breast (100 µM); 93.6% (inactive) in the assay with HCT-116 colon. Further, the growth with HCC-2998 colon was 106% (inactive); in the assay with KM12 colon it was 109% (inactive).

As for `OCCN1CCN(c2cc(-c3cccc(OC(F)(F)F)c3)nc3ccc(N4CCCC4)cc23)CC1`, the growth is 32.2% (inactive) in the assay with T-47D breast; 80.5% (inactive) with BT-549 breast; 29.7% (inactive) with MDA-MB-435 melanoma; 2.96% (active) in the assay with SW-620 colon; 17.5% (inactive) in the assay on MCF7 breast (10 µM unless noted); 15.6% (inactive) in the assay with HCT-116 colon. In addition, the figures for the growth with HCC-2998 colon and with KM12 colon were 22.9% (inactive) and 23.4% (inactive), respectively.

As to `O=C([C@H]1C[C@H]1c1ccc(S(F)(F)(F)(F)F)cc1)N1CCN(c2cc(Cl)ccc2C(F)(F)F)CC1`, the growth was 74.9% (inactive) with T-47D breast; 106% (inactive) in the assay with BT-549 breast; 102% (inactive) in the assay on MDA-MB-435 melanoma; 95.9% (inactive) in the assay with SW-620 colon; 89.6% (inactive) in the assay with MCF7 breast (10 µM unless noted); 60.2% (inactive) in the assay with HCT-116 colon. Also, the growth in the assay on KM12 colon was 82.5% (inactive).

For the molecule `Cc1[nH]c(C(=O)Nc2nc3ccc(NC(=O)CCN)cc3s2)c(Cl)c1Cl`, the growth with T-47D breast is 54.8% (inactive); in the assay with BT-549 breast, 88.9% (inactive); in the assay on MDA-MB-435 melanoma, 91.3% (inactive); in the assay with SW-620 colon, 43.7% (inactive); in the assay on MCF7 breast (10 µM unless noted), 52.3% (inactive); in the assay on HCT-116 colon it was 59.9% (inactive). Further, the growth in the assay on KM12 colon was 90.3% (inactive).

For the molecule `COc1ccc(C(c2cc(OC)c(OC)c(OC)c2)n2ccnc2)cc1O` (stereo unspecified), the growth was 42.6% (inactive) in the assay on T-47D breast; -0.0718% (active) with BT-549 breast; -29.5% (active) with MDA-MB-435 melanoma; 28.6% (inactive) with SW-620 colon; 18.4% (inactive) in the assay with MCF7 breast (10 µM unless noted); 6.88% (active) in the assay with HCT-116 colon. Also, the growth in the assay with KM12 colon was 17% (inactive).

`COC1=CC(c2ccc[nH]2)=N/C1=C\c1[nH]c(C)c(C(=O)Oc2ccccc2)c1C`: the growth in the assay on T-47D breast is -65.7% (active); in the assay with BT-549 breast it was -15.4% (active); in the assay on MDA-MB-435 melanoma, -68.6% (active); in the assay with SW-620 colon it was -20.9% (active); with MCF7 breast (10 µM unless noted), -54.7% (active); in the assay on HCT-116 colon it was -82.1% (active). The growth in the assay with KM12 colon was -66% (active).

In the case of `Nc1ncc(-c2ccc3ncnc(N4CCc5ccc(Cl)cc54)c3c2)cc1C(F)(F)F`, the growth with T-47D breast was 12% (inactive); in the assay with BT-549 breast it was -2.6% (active); in the assay on MDA-MB-435 melanoma, 13.7% (inactive); in the assay with SW-620 colon, 34.8% (inactive); with MCF7 breast (10 µM unless noted), 7.34% (active); in the assay on HCT-116 colon, 23.3% (inactive). Besides, the growth in the assay with KM12 colon was 13.4% (inactive).

For `COc1ccc(Cn2cc(C(=O)Nc3cccnc3Nc3ccccc3)nn2)cc1`, the growth with T-47D breast is 91.7% (inactive); with BT-549 breast, 86.9% (inactive); in the assay on MDA-MB-435 melanoma it was 96.5% (inactive); with SW-620 colon it was 112% (inactive); in the assay with MCF7 breast (10 µM unless noted), 91% (inactive); in the assay with HCT-116 colon it was 103% (inactive). Moreover, the growth with KM12 colon was 97.8% (inactive).

As for `COc1cc(NS(=O)(=O)C(C)C)cc(-c2cc(-c3ccc(N4CCNCC4)cc3)cnc2N)c1`, the growth in the assay with T-47D breast was 81.9% (inactive); with BT-549 breast, 78.4% (inactive); in the assay on MDA-MB-435 melanoma it was 92.5% (inactive); with SW-620 colon, 82% (inactive); with MCF7 breast (10 µM unless noted), 81.2% (inactive); in the assay on HCT-116 colon, 14.2% (inactive). Besides, the growth with KM12 colon is 48.3% (inactive).

As to `O=C(/C=C/c1ccc([N+](=O)[O-])cc1)c1ccccc1`, the growth is 60.2% (inactive) in the assay on T-47D breast; 93.6% (inactive) in the assay on BT-549 breast; 89.3% (inactive) with MDA-MB-435 melanoma; 72.1% (inactive) with SW-620 colon; 20.2% (inactive) in the assay on MCF7 breast (10 µM unless noted); 17% (inactive) in the assay with HCT-116 colon. Further, the growth in the assay with HCC-2998 colon is 102% (inactive); in the assay on KM12 colon, 57% (inactive).
